Screening results as filed in PubChem BioAssay.
An excerpt weighted towards active compounds, which were near 32% of everything screened.
CYP2C19 act: increases human CYP2C19 enzyme activity | P33261 | recombinant CYP2C19, luciferin-H EGE luminescence; active compounds read high; 0 = fully inhibited enzyme, 1 = untreated enzyme | activation factor at 5 µM | 96,000 tested, under 10 active | AID 1025;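 active = activation factor of at least 2 at 5 µM in the primary screen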;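 also: 0 = wells with 2.5 mM tranylcypromine and 1 = vehicle-only wells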
CYP2C9 activ: activators of human CYP2C9 | P11712 | recombinant CYP2C9, luciferin-H conversion, luminescence; active compounds read high; factor 1 = untreated enzyme, 0 = blocked | activation factor at 5 µM | 96,000 compounds, 1.4% hits;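 active = activation factor of 2 or more for CYP2C9 at a 5 µM dose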;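 also: 0 = sulfaphenazole-blocked wells and 1 = vehicle-only wells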
Target sequence (P11712 whole entry, looked up): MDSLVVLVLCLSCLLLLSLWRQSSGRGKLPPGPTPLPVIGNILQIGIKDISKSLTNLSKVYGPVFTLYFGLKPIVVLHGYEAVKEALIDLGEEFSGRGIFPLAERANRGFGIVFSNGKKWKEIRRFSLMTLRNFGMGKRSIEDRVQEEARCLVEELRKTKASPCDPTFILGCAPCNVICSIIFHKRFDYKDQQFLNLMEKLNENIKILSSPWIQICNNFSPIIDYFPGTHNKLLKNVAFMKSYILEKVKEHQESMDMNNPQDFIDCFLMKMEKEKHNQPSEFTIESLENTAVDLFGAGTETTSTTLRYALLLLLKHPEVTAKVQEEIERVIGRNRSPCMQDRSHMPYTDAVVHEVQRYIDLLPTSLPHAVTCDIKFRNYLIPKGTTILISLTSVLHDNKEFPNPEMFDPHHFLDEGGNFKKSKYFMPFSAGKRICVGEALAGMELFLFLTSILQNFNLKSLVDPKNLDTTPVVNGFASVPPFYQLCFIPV
PostGolgi yeast: growth inhibition of a yeast mutant, post-Golgi transport screen; post-Golgi transport phenotypic cell assay; AID 739; 98,000 compounds, 0.9% hits; inhibition, % at 10 µM;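 also: yeast cells grown in 1536-well plates; yeast grown about 18 h at 30C before absorbance read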
CYP2C19 inhib: human CYP2C19 inhibition; 96,000 compounds, 21% hits; P33261; inhibition, % at 5 µM; CYP2C19 Supersomes, luciferin-H EGE luminescence, 30 min;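 active = CYP2C19 inhibition above a set limit at 5 µM in the primary screen, cut at about 50% in these data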;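 also: plate controls were negative control wells for no effect and 2.5 mM tranylcypromine positive control for full effect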
PostGolgi ctrl: growth of the yeast control strain, post-Golgi counter-screen | efflux-deficient yeast background strain, growth absorbance A615, 16 h | inhibition, % at 10 µM | 98,000 compounds, 5% hits
CYP2C9 inhib: inhibitors of human CYP2C9; CYP2C9 Supersomes, luciferin-H conversion, luminescence; 96,000 compounds, 20% hits; P11712; AID 777; inhibition, % at 5 µM;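 active = blocking of liver enzyme CYP2C9 beyond about 50% at 5 µM, limit read from the data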
An asterisk follows results filed as active; nt = no result given. Rule as the data show it, unless noted: active = inhibition above about 30%; inactive = the rest.

SMILES | CYP2C19 act | CYP2C9 activ | PostGolgi yeast | CYP2C19 inhib | PostGolgi ctrl | CYP2C9 inhib
FC(F)(F)c1cnc(Oc2ccccc2-c2nnco2)c(Cl)c1 | 0 | 0.8 | -3 | 95* | -4 | 23
Cc1[nH]nc2c1C1(CCC(c3ccccc3)CC1)C(C#N)=C(N)O2 (stereo not drawn) | 0.6 | 0.7 | -7 | 42 | 31* | 31
c1ccc2c(c1)OCC(c1nnc3sc(-c4cnccn4)nn13)O2 (stereo not drawn) | 0.8 | 1 | 4 | 21 | 18 | -4
Cc1cccc(OCCCSc2nc3ccc(C)cc3[nH]2)c1 | 0.1 | 0.2 | -8 | 86* | 8 | 78*
COC(=O)c1sccc1NC(=O)CN1CCN(c2ccc(F)cc2)CC1 | 0.6 | 0.5 | -1 | 39 | 32* | 54*
CN(C)CCCNc1cc(Cl)c(S(=O)(=O)N2CCCCC2)cc1C(=O)O | 1 | 1 | -1 | 2 | 2 | -3
COc1ccc(-c2noc(CCC(=O)Nc3cc(OC)ccc3OC)n2)cc1 | 0 | 0.2 | -1 | 98* | 13 | 82*
COc1cc(C2C(C#N)=C(N)N(Nc3ccccc3)C3=C2C(=O)CC(C)(C)C3)ccc1OCc1ccccc1 (stereo not drawn) | 0.8 | 0.2 | 0 | 21 | 2 | 79*
Cc1cc(C)cc(Oc2nc(C(F)(F)F)nc3ccccc23)c1 | 1.1 | 1 | 15 | -12 | 1 | -3
N#C/C(=C(/O)COC(=O)CCc1ccc(S(=O)(=O)N2CCOCC2)cc1)c1nc2ccccc2[nH]1 | 0.9 | 0.8 | 1 | 9 | 1 | 19
CCC(SC1=Nc2ccccc2C2=NC(CC(C)C)C(=O)N12)C(=O)Nc1ccc2c(c1)OCO2 (stereo not drawn) | 0.4 | 0.2 | -3 | 57* | 1 | 84*
O=C(COc1ccc(F)cc1)NCC1CCCO1 (stereo not drawn) | 1.2 | 1.3 | -1 | -16 | 13 | -32
O=C(c1cc2c(s1)CCCC2)N1CCN(Cc2ccc3c(c2)OCO3)CC1 | 0.6 | 0.9 | 36* | 36 | 27 | 13
CCOC(=O)c1cccc(Nc2nc(C)cc(C)n2)c1 | 0.8 | 0.9 | 12 | 16 | 10 | 14
COC(=O)c1ccc(N/C(C)=C/C(=O)c2ccc(C)o2)cc1 | 1 | 1 | -2 | 0 | -3 | -3
CC(C)c1ccc(NC(=O)Nc2cc3sccc3n2C)cc1 | 0.9 | 0.9 | 6 | 8 | 1 | 8
CCc1ccc(NC(=O)CN(c2cccc(C)c2)S(C)(=O)=O)cc1 | 0.6 | 0.6 | 7 | 42 | -6 | 39
N#C/C(=C(/O)COC(=O)CCCNC(=O)c1ccc(Cl)cc1)c1nc2ccccc2[nH]1 | 0.5 | 0.2 | -2 | 52* | 5 | 76*
CC(CCc1ccccc1)NC(=O)c1cncc(Br)c1 (stereo not drawn) | 0.7 | 0.8 | 1 | 31 | 4 | 15
COC(=O)C1CSc2[nH]c(=O)sc2C1c1ccc(OC)c(OC)c1 (stereo not drawn) | 0.8 | 0.8 | 2 | 15 | -13 | 22
O=C(Nc1cccn2ncnc12)c1ccc(Cl)cc1Cl | 0.9 | 1.5 | -12 | 7 | 5 | -52
CC(c1ccccc1)C1NC(C(=O)O)CS1 (stereo not drawn) | 1.1 | 0.9 | 1 | -8 | 0 | 11
O=C(CNc1ccc(C(F)(F)F)cc1[N+](=O)[O-])OCC(=O)c1ccccc1 | 0.6 | 0.4 | 4 | 39 | 14 | 55*
CC(C)(C)OC(=O)N1CCOCCOCCN(C(=O)OC(C)(C)C)CCOCCOCC1 | 1 | 1 | -9 | -2 | -6 | 0
CCNc1nc(NCC)nc(Oc2ccc(N)cc2)n1 | 1.1 | 1 | 6 | -12 | 1 | 3
SMILES | CYP2C19 act | CYP2C9 activ | PostGolgi yeast | CYP2C19 inhib | PostGolgi ctrl | CYP2C9 inhib
Cc1ccc(NC(=O)Cn2cncc2-c2ccc([N+](=O)[O-])cc2)cc1C | 0.8 | 0.9 | 1 | 24 | 33* | 7
Cc1ccc(-c2nc(C3CCCN(S(=O)(=O)c4ccc(C(C)(C)C)cc4)C3)no2)cc1 (stereo not drawn) | 0.9 | 1.3 | -12 | 5 | -9 | -33
CCOCCOC(=O)c1ccc(-n2cncn2)nc1 | 0.4 | 0.8 | 26 | 61* | 4 | 18
O=C1CCCc2ccccc2N1Cc1ccc(Cl)cc1 | 0.1 | 0.3 | 7 | 91* | 22 | 68*
CC(=O)Nc1ccccc1C(=O)N1CC2(C)CC1CC(C)(C)C2 (stereo not drawn) | 1.1 | 1 | -7 | -6 | 6 | -4
Clc1ccc(OCCCNCc2ccccc2)c(Br)c1 | 0.4 | 1 | -37 | 63* | 31* | 2
O=C(OCn1ncc(Cl)c(Cl)c1=O)c1ccc(F)cc1 | 0.7 | 1.2 | 33* | 30 | 19 | -17
COC(=O)c1ccc(OC(=O)c2ccc(OCc3c(C)noc3C)c(OC)c2)cc1 | 1 | 0.9 | nt | 1 | nt | 12
